# According to PubChem BioAssay AID720504 (National Center for Advancing Translational Sciences (NCATS), 2013):
# Out of some 360,000 compounds screened, about 10,000 (2.8%) were called active. Roughly 4% stayed inconclusive and do not appear here. What follows is part of a selection rich in actives, with near analogues and random picks from the rest. A number with no mark means an inactive call. Calls follow the shape of the dose curve; as a rule, active = well fitted inhibition curve with a large enough effect; inconclusive = small, poorly fitted or top-dose-only effect; inactive = flat fitted curve, though single readings scatter.
# Target: Serine/threonine-protein kinase PLK1 (Homo sapiens) (UniProt P53350)
# Sequence (P53350 whole entry, looked up, the tested form may be a part): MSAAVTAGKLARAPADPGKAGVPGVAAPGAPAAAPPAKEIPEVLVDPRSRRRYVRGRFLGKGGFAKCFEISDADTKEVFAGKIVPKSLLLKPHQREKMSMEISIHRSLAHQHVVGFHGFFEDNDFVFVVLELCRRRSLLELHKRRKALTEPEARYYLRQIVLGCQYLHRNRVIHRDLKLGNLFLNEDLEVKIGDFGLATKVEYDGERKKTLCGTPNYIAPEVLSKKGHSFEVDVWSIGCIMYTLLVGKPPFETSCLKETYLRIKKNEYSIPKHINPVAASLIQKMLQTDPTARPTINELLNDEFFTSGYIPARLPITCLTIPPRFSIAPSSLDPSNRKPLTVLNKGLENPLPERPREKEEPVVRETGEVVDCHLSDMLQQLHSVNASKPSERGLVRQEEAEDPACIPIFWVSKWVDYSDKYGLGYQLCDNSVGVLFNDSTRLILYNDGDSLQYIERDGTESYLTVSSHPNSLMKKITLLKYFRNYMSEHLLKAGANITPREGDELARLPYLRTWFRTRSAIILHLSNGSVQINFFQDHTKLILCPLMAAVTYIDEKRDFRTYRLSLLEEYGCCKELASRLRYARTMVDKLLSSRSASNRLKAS
# Assay: qHTS for Inhibitors of PLK1-PDB (polo-like kinase 1 - polo-box domain): Primary Screen; also: nearly all actives have a fitted effect of over 65% in size; as to max response, negative = inhibition: series mostly up to about 57 µM
# Details: Plk1 PBD binding of FITC phosphopeptide, fluorescence polarization
# % is scaled to controls: 0 for no effect and ±100 for the full control effect; potency is read from the fitted curve at half-maximal effect.
Compound,"max response, negative = inhibition",Potency
CC(C)c1cccc(-c2csc(C(O)c3ccccc3)n2)c1 (stereo not given),-9.83%,–
Cc1cccc(NC(=O)c2cc(S(=O)(=O)N3CCC4(CC3)OCCO4)ccc2F)c1,–,26.7 µM (active)
CCCNC(=O)C1(C)CCCN(Cc2cccc(C(F)(F)F)c2)C1 (stereo not given),-5.05%,–
CC(C)c1ccc(C(=O)OC2CCOC2=O)cc1 (stereo not given),-4.1%,–
CC(O)(c1cccc(F)c1)c1nc(-c2ccc3c(c2)OCO3)cs1 (stereo not given),-0.065%,–
Cc1nc(C(F)(F)F)ccc1C(=O)N1CCC1(C)C(=O)NS(=O)(=O)c1ccccc1Cl (stereo not given),-15.4%,–
O=C(NCc1cccs1)c1ccc(Br)o1,-4.89%,–
CNC(=O)C[C@H]1C(=O)N(c2ccc(OC)cc2)C[C@@H]1Cc1ccccc1,-11.8%,–
CCc1nc2ccc(C(=O)NC3CCN(Cc4ccccc4)CC3)cn2c1N(C)CCN1CCOCC1,-5.14%,–
Cc1ccc(S(=O)(=O)NCCSc2ccccc2)cc1[N+](=O)[O-],1.72%,–
O=C(COc1ccccc1)Nc1ccc(F)cc1,-17.9%,–
COc1ccc(CNC(=O)/C(C#N)=C/c2cccc(OC)c2OC)cc1,-17%,–
CN(C)c1ccnc2sc(C(=O)c3ccccc3)c(N)c12,–,29.9 µM (active)
CCOC(=O)[C@]12CCCC=C1N(Cc1ccc(Cl)cc1Cl)C(=O)[C@H](CC(=O)N1CCCCC1)C2,-4.73%,–
COc1cc(CCN=Cc2ccccc2O)c([N+](=O)[O-])cc1OC,-15.3%,–
Nc1nnc(SCC(=O)Nc2ccc3nc(SCC(=O)Nc4ccccc4)sc3c2)s1,2.76%,–
c1ccc(C(=NNc2nc3ccccc3s2)c2ccccn2)cc1,-7.03%,–
CCOc1ccc(CCN2C(=O)C(=O)N([C@@H](CC(C)C)CN3CCC[C@H]3CN3C(=O)C(=O)NC[C@@H]3Cc3ccccc3)C[C@@H]2CC(C)C)cc1,-0.137%,–
CC12CN(Cc3ccccc3)CC(C)(CN(Cc3ccccc3)C1)C2=NO,–,5.32 µM (active)
Cc1cccc(-c2cnc(C(O)c3cc(C)cc(C)c3)[nH]2)c1 (stereo not given),-12%,–
CC1CCC(NC(=O)CN(C)S(=O)(=O)c2ccc3c(c2)c(=O)n(C)c(=O)n3C)CC1 (stereo not given),–,18.9 µM (active)
COc1ccc(C(=O)N2CCCCC2c2cc(C(=O)Nc3ccccc3)no2)cc1 (stereo not given),-2.81%,–
O=C(OCc1ccc([N+](=O)[O-])cc1)C1CC(=O)N(Cc2ccccc2Cl)C1 (stereo not given),–,29.9 µM (active)

Compound,"max response, negative = inhibition",Potency
Cc1cc(C)nc(SCc2nnc(SCC(=O)Nc3ncc(C)s3)n2Cc2ccco2)n1,-1.22%,–
O=c1cc(CO)oc(C(Nc2cccc(C(F)(F)F)c2)c2ccccn2)c1O (stereo not given),–,26.7 µM (active)
CC(=O)NCCC(=O)Nc1cc(S(=O)(=O)N2CCOCC2)ccc1N1CCOCC1,-0.805%,–
C#Cc1ccc(NC(=O)C2(C)CCN2C(=O)Cc2ccc(-c3ccccc3)cc2)cc1 (stereo not given),7.1%,–
O=C(NNS(=O)(=O)Cc1ccccc1)c1ccc([N+](=O)[O-])cc1,-14.2%,–
O=C(O)CC1=C(Nc2ccccc2)C(=O)N(c2ccccc2)C1c1ccc(Cl)cc1 (stereo not given),-11.1%,–
O=S(=O)(c1ccc(-c2ccccc2)cc1)N1CCCC1,-5.48%,–
Cc1ccc(CNC(=O)Nc2nnc([C@H]3C[C@H](O)[C@@H](CO)O3)s2)cc1,6.99%,–
CCn1c(CSc2ncccn2)nnc1SCC(=O)N1c2ccccc2CC1C (stereo not given),-13%,–
COc1ccc(-c2nn(-c3ccccc3)cc2/C=C2/SC(=S)N(CCCC(=O)O)C2=O)c(C)c1,–,29.9 µM (active)
O=C(COC(=O)c1ccc(S(=O)(=O)N2CCCCCC2)cc1)Nc1ccccc1C(F)(F)F,-1.71%,–
CCO/C=C1\C(=O)N(c2ccc(OCC)cc2)C(=O)c2ccccc21,–,13.4 µM (active)
O=S(=O)(NCc1ccccc1)c1ccc(S(=O)(=O)N2CCCC2)cc1,–,26.7 µM (active)
COc1ccc([C@H]2N[C@]3(CCCN(Cc4ccco4)C3=O)[C@H]3C(=O)N(C)C(=O)[C@@H]23)cc1,-10.5%,–
CC(=O)c1ccccc1NC(=O)COC(=O)C1COc2ccccc2O1 (stereo not given),4.38%,–
CCOC(=O)c1c(NC(=O)C2CC=CCC2C(=O)O)sc(C)c1CC (stereo not given),–,26.7 µM (active)
COc1ccc(-n2c(-c3ccc(Cl)cc3)n[nH]c2=S)c(OC)c1,-18.3%,–
CCOC(=O)C(=Cc1ccccc1)C(=O)c1ccccc1,-10.7%,–
C=C1C(=O)OC2C1CCC(C)=CCCC1(C)OC21 (stereo not given),-24.4%,–
Cc1ccc(Cc2c(-c3ccc(C)cc3)nc3c4ccccc4ccn23)cc1,5.48%,–
CCc1nc2ccc(C(=O)N3CCN(S(=O)(=O)CC)CC3)cn2c1N(C=O)CCC(C)C,-4.19%,–
CC1Cc2ccccc2N1C(=O)CSc1nnc(-c2ccc(S(=O)(=O)N3CCCC3)cc2)n1C (stereo not given),-7.29%,–
